# Experimental data as given in article PMC4552634, “A New Set of Chemical Starting Points with Plasmodium falciparum Transmission-Blocking Potential for Antimalarial Drug Discovery” (PLoS ONE, 2015).
# Among all 13,000 compounds or so, about 3,200 (25%) showed an effect of 50% or more. Some of the results follow.
# Test system: P. falciparum stage V gametocytes
# Set-up: BacTiter-Glo ATP luminescence viability of purified stage V gametocytes in 384-well plates, per cent inhibition versus DMSO
# Conditions: 48 h, 5 µM; inhibitor
row,SMILES,% Inhibition [%]
1,Cc1ccc2c(OCCN3CCC(Cc4ccc5c(c4)NC(=O)CO5)CC3)cc(F)cc2n1 [TCMDC-141356],22.38
2,Cc1ccc(Nc2nc(N/N=C/c3cc4c(cc3Br)OCO4)nc(Nc3ccc([N+](=O)[O-])cc3)n2)cc1C [TCMDC-124185],19.94
3,CCn1c(-c2nonc2N)nc2c(-c3ccc(CO)o3)ncc(OCCCN)c21 [TCMDC-133807],-40.81
4,CCN1CCN(Cc2ccc3nc(-c4cc(C)n(Cc5cc(Cl)ccc5OCc5ccccc5)n4)[nH]c3c2)CC1 [TCMDC-136884],23.91
5,COc1ccc2nccc([C@H](O)CN3CCC(NCc4nc5c(F)cccc5[nH]4)CC3)c2c1 [TCMDC-141062],-21.41
6,Cc1ccc2nc(-c3cc(-c4cccc(CCN5CCOCC5)c4)cnc3N)[nH]c2c1 [TCMDC-133136],-33.78
7,Cc1[nH]c(C)c(-c2csc3ccccc23)c(=O)c1Cl [TCMDC-136017],42.39
8,Nc1ccc(-c2cc(Cl)cc(Cl)c2)cc1-c1cc2ccccc2[nH]1 [TCMDC-139051],-15.54
9,O=C(/C=C/c1ccc(Cl)c(Cl)c1)NCCCCCN1CCC(NC(=S)Nc2ccc(Cl)cc2Cl)CC1 [TCMDC-135902],24.59
10,CN1CCCN(Cc2cccc(-c3cccc(NC(=O)c4cccc(Cl)c4)c3)c2)CC1 [TCMDC-132657],-0.3892
11,Cc1cccc2nc(-c3ccc(-c4cccc(CNCc5ccccc5)c4)s3)[nH]c12.O=C(O)C(F)(F)F [TCMDC-132703],-30.5
12,Cc1ccc(NC(=O)NCCCCCN2CCC(c3c[nH]c4ccccc34)CC2)cc1I [TCMDC-139200],66.97
13,CCCCn1c(C)c(C(=O)OCC)c2cc(OC(C)=O)c(Br)cc21 [TCMDC-125582],-26.36
14,CC[C@H]1CN2CC[C@@H]1C[C@H]2[C@H](O)c1cc(N2CCC(CO)CC2)nc2ccc(OC)cc12 [TCMDC-141418],34.66
15,COc1ccc2c(C)cc(NCCCN(C)C)nc2c1 [TCMDC-124046],8.685
16,O=[N+]([O-])c1cccc(-c2nc(-c3ccc(Br)cc3)[nH]c2-c2ccc(Br)cc2)c1 [TCMDC-124605],-41.82
17,CC(C)(C)c1ccc(-c2csc(NC(=O)CC(c3ccccc3)c3ccccc3)n2)cc1 [TCMDC-124604],-3.611
18,COc1cc(CNC[C@@H](O)[C@H](Cc2ccccc2)NC(=O)c2cc(C3CCCC3)cc(N3CCCS3(=O)=O)c2)cc(OC)c1 [TCMDC-134560],26.15
19,Nc1c2ccccc2nc2ccc(-c3ccccc3)cc12 [TCMDC-132030],118.4
20,COc1ccc(NC(=O)Nc2cccc(-c3cccc(-c4nc5ccccc5[nH]4)c3)c2)cc1 [TCMDC-133246],-3.32
21,O=C(NC1CC1)c1ccc(N2CCN(Cc3ccc(Cl)cc3)CC2)nc1 [TCMDC-134579],-1.025
22,Cc1cccc2nc(-c3cccc(-c4ccc(C(=O)NCCc5ccc(O)c(=O)[nH]5)cc4)c3)[nH]c12 [TCMDC-132490],-25.23

row,SMILES,% Inhibition [%]
1,CC(C)(C)c1ccc(N2C(N)=NC(N)=NC2(C)C)cc1Cl [TCMDC-137710],44.95
2,COc1cc(-n2c(CN3CCCC3)nc3cc(-c4ccc(Cl)cc4)sc3c2=O)ccc1OCCN1CCCC1 [TCMDC-135298],36.8
3,COc1ccc(-n2nc(C)c3c2NC(=O)CC3c2ccccc2OCc2ccc(F)cc2)cc1 (stereo not drawn) [TCMDC-124906],40.61
4,O=C(Nc1cccc(CN2CCCN(Cc3ccc(O)cc3)CC2)c1)c1cccc(F)c1 [TCMDC-141816],-13.75
5,Cc1cc(N2CCN(C)CC2)nc2ccc(NC(=O)c3cccc(N(C)C)c3)cc12 [TCMDC-124449],4.693
6,CC(=O)Nc1ccc2[nH]cc(C3CCN(CCC4CCN(C(=O)/C=C/c5ccc(Cl)c(Cl)c5)CC4)CC3)c2c1 [TCMDC-139854],30.15
7,CCN(C(=O)CSc1cc(C)c2cc(C)cc(C)c2n1)C1CCS(=O)(=O)C1 (centres unmarked) [TCMDC-123568],-6.938
8,CN=C(N)c1ccc(NC(=O)Nc2ccc(C(N)=NC)cc2)cc1 [TCMDC-137211],3.891
9,Nc1nccc2ccc(-c3ccc(Oc4ccccc4)cc3)cc12 [TCMDC-133432],19.11
10,CCCCCN1CCCC(CNS(=O)(=O)c2cccc(C(=O)Nc3ccc(C(F)(F)F)cc3)c2)C1 (centres unmarked) [TCMDC-133672],-63.4
11,Cc1c(Cl)cccc1S(=O)(=O)Nc1ccc(CCN2CCC(N)CC2)cc1 [TCMDC-134083],99.61
12,CCCCSc1ccc2nc(-c3c[nH]c4ccc(C#N)cc34)cn2c1 [TCMDC-134704],-54.07
13,CC(C)CCNc1nc(NCCCc2ccccc2)c2cc(O)ccc2n1 [TCMDC-138381],95.75
14,COc1ccc(S(=O)(=O)NCC2CCCN(CCCCCNC(=O)/C=C/c3ccc(Cl)c(Cl)c3)C2)cc1 (centres unmarked) [TCMDC-139595],95.6
15,CCN1CCC(N2CCC(n3c(C)nc4cc(C(F)(F)F)ccc43)CC2)CC1 [TCMDC-124671],0.4186
16,COc1cc2nc(SCCCC#N)n(C3CCCCCC3)c(=N)c2cc1OC [TCMDC-123768],60.07
17,Nc1nc(N)c2c(ccc3nn(Cc4ccccc4)cc32)n1 [TCMDC-137757],-1.825
18,CCc1cn(CC(=O)N(CCOc2ccc(-c3ccc(C(F)(F)F)cc3)cc2)CCN(CC)CC)c(SCc2ccc(F)cc2)nc1=O [TCMDC-140925],116.2
19,CC(=O)N1N=C(c2ccc(F)cc2)Sc2c1nc(-c1ccccc1)n2C(C)=O [TCMDC-125192],62.08
20,CCOc1ccc(C(C)NC(=O)C2COc3ccccc3O2)cc1OCC (stereo not drawn) [TCMDC-125018],78.92
21,CC1(C)N=C(N)N=C(N)N1OCc1cccs1 [TCMDC-131654],20.54
22,COC1CCC(C(=O)Nc2ccc(-c3cccc(-c4nc5c(C)cccc5[nH]4)c3)cc2)CC1 (centres unmarked) [TCMDC-136859],-20.23

row,SMILES,% Inhibition [%]
1,COC(=O)c1ccc(NC(=O)Nc2ccc(Cn3ncc(N4CCCNCC4)c(Cl)c3=O)cc2)cc1 [TCMDC-133315],-30.5
2,CC(Cc1ccc(OCc2ccccc2)cc1)Nc1nc2ccccc2c(=O)[nH]1 (centres unmarked) [TCMDC-131532],-11.7
3,COc1ccc2nccc([C@@H](O)CN3CCC(NCc4cc5cccc6c5n(c4=O)CCC6)CC3)c2c1 [TCMDC-140735],-18.38
4,Oc1cc(Nc2ccnc3cc(-c4ccc(CN5CCCCC5)o4)c(Cl)cc23)c(Cl)cc1F [TCMDC-138470],7.124
5,CCN(CC)CCCN(C(=O)c1cc2c(C)nn(-c3ccccc3)c2s1)c1nc(-c2ccc(OC)cc2)cs1 [TCMDC-125429],17.92
6,Oc1cc(-c2nc(C3(CNCc4ccc(Cl)cc4)CCCCC3)[nH]c2-c2ccncc2)ccc1Cl [TCMDC-141155],-6.27
7,CCCc1ccc(S(=O)(=O)NC2CCN(c3ccnc(Nc4ccc(F)cc4)n3)C2)cc1 (stereo not drawn) [TCMDC-133598],2.344
8,CC(C)C1=C[C@H]2C[C@]3(C4OCCO4)[C@@H]4CC[C@@H](C)[C@H]4C[C@@]2(C(=O)OCC2COCO2)[C@]13C(=O)OC(c1ccccc1)c1ccccc1 (some centres unmarked) [TCMDC-131949],-14.13
9,CC(C)c1ccc(C2CCN(CCCCNC(=O)c3ccc(NC(=O)c4ccc(C(F)(F)F)cc4)cc3)CC2)c(O)c1 [TCMDC-138527],105.5
10,Nc1nc(N)c2cc3ccc(OCc4ccccc4)cc3nc2n1 [TCMDC-137967],109.1
11,COc1ccc(Nc2nc(NC3CCCC3)cc(-c3ccc(OC)cc3)n2)cc1 [TCMDC-133468],-75.14
12,CS(=O)(=O)NCCCNCc1cccc(-c2cccc(-c3nc4ccc(F)cc4[nH]3)c2)c1 [TCMDC-133075],-24.93
13,CC(=O)c1ccc(S(=O)(=O)N2CCC(C(=O)Nc3ccccc3N3CCCC3)CC2)cc1 [TCMDC-125467],-11.47
14,CN(C)CCNC(=O)c1ccc2c(c1)n(C1CCN(S(=O)(=O)c3ccc(-c4ccccc4)cc3)CC1)c(=O)n2CC1CCCCC1 [TCMDC-135414],22.96
15,Cc1ccc(NC(=O)c2cn(-c3ccccc3)nc2-c2ccc(F)cc2)cc1[N+](=O)[O-] [TCMDC-125590],-12.22
16,CC(=O)N1N=C(c2ccccc2)Sc2c1nc(-c1ccc(Cl)cc1)n2C(C)=O [TCMDC-125193],43.76
17,CCc1ccc(CN2CCC(CNC(=O)c3cc(-c4cccc(Cl)c4)cs3)C2)cc1 (centres unmarked) [TCMDC-134434],86.46
18,c1ccc(-c2ccc(-c3csc(Nc4ccncc4)n3)cc2)cc1 [TCMDC-139026],62.72
19,O=C(Nc1ccc(-c2nc3ccccc3[nH]2)cc1)c1cccc(S(=O)(=O)N2CCCC2)c1 [TCMDC-125262],-9.526
20,CC(C)Oc1ccccc1-c1csc(C(=O)NCC2CCN(Cc3ccc(C(C)(C)C)cc3)C2)c1 (centres unmarked) [TCMDC-134512],5.537
21,COc1cc2nc(NCCc3ccccc3)nc(NCc3cc(C)no3)c2cc1OC [TCMDC-135435],96.72
